# Measurements from PubChem BioAssay (EPA / NIEHS).
# The source holds several records for some structures; these can differ, active in one and inactive in another. Activity calls are given as the source filed them. The calls were made as follows: active = hit-call score of the fitted dose curve at least 0.9, where 1 is the maximum; inactive = score below 0.9.
# Legend:
# [1] = read-out: Urokinase-type plasminogen activator receptor (uPAR), PLAUR (gene 5329); assay: BSK_4H_uPAR: BioMAP Diversity Plus: 4H Assay for Urokinase-type plasminogen activator receptor (uPAR) Biomarker Activity (AID 2283030); settings: primary human endothelial cells (HUVEC); actives raise or lower the signal
# In short: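 Primary human umbilical vein endothelial cells were exposed to chemical for 24 h before cell-surface uPAR was quantified by ELISA. Activity was fitted bidirectionally against the DMSO negative control baseline.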
# [2] = read-out: Vascular endothelial growth factor receptor 2 (Homo sapiens) (UniProt P35968); assay: BSK_4H_VEGFRII: BioMAP Diversity Plus: 4H Assay for Vascular endothelial growth factor receptor 2 (VEGFR2) Biomarker Activity (AID 2283031); settings: primary human endothelial cells (HUVEC); actives raise or lower the signal
# In short: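 Primary human umbilical vein endothelial cells in the BioMAP 4H system were dosed with test chemical, and 24 h later VEGFRII was measured by ELISA. Activity was fitted bidirectionally against DMSO as negative control and baseline.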
# [3] = read-out: Human Leukocyte Antigen - DR isotype (HLADR), HLA-DRA (gene 3122); assay: BSK_BE3C_HLADR: BioMAP Diversity Plus: BE3C Assay for Human Leukocyte Antigen - DR isotype (HLADR) Biomarker Activity (AID 2283032); settings: primary human bronchial epithelial cells; actives raise or lower the signal
# In short: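 Cell-surface HLA-DR ELISA readout at 24 h after dosing in the BE3C primary human lung bronchial epithelial system; gain or loss of signal against DMSO, with parallel sulforhodamine B staining of total protein for overt cytotoxicity.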
# [4] = read-out: Vascular cell adhesion molecule 1 (VCAM1), VCAM1 (gene 7412); assay: BSK_4H_VCAM1: BioMAP Diversity Plus: 4H Assay for Vascular cell adhesion molecule 1 (VCAM1) Biomarker Activity (AID 2283033); settings: primary human endothelial cells (HUVEC); actives raise or lower the signal;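 also: cell-surface VCAM-1 protein measured by ELISA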
# In short: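 VCAM-1 ELISA read 24 h after chemical dosing of HUVEC in the BioMAP 4H system, with gain or loss of signal fitted relative to DMSO. Parallel SRB staining (560 nm) checked overt cytotoxicity.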
# [5] = read-out: Interferon-gamma inducible Protein 10 (IP10), CXCL10 (gene 3627); assay: BSK_BE3C_IP10: BioMAP Diversity Plus: BE3C Assay for Interferon-gamma inducible Protein 10 (IP10) Biomarker Activity (AID 2283034); settings: primary human bronchial epithelial cells; actives raise or lower the signal
# In short: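 IP-10 quantified by ELISA in human primary bronchial epithelial cell cultures at 24 hours post-dosing. Gain or loss of signal fitted relative to DMSO; parallel SRB staining assessed overt cytotoxicity.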
# [6] = read-out: Monokine induced gamma interferon (MIG), CXCL9 (gene 4283); assay: BSK_BE3C_MIG: BioMAP Diversity Plus: BE3C Assay for Monokine induced gamma interferon (MIG) Biomarker Activity (AID 2283035); settings: primary human bronchial epithelial cells; actives raise or lower the signal
# In short: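 Dose cells (human primary bronchial epithelial), incubate 24 h, quantify MIG by ELISA, then fit concentration–response in both directions relative to DMSO control.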
# [7] = read-out: Plasminogen activator inhibitor-1 (PAI1), SERPINE1 (gene 5054); assay: BSK_BE3C_PAI1: BioMAP Diversity Plus: BE3C Assay for Plasminogen activator inhibitor-1 (PAI1) Biomarker Activity (AID 2283037); settings: primary human bronchial epithelial cells; actives raise or lower the signal
# In short: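 PAI-1 was measured by ELISA in human primary bronchial epithelial cultures 24 h after chemical dosing, with cytotoxicity checked by SRB total-protein staining in parallel cultures. Activity was fitted in both directions relative to DMSO.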
# [8] = read-out: urokinase plasminogen activator (uPA), PLAU (gene 5328); assay: BSK_BE3C_uPA: BioMAP Diversity Plus: BE3C Assay for urokinase plasminogen activator (uPA) Biomarker Activity (AID 2283038); settings: primary human bronchial epithelial cells; actives raise or lower the signal;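 also: uPA protein level quantified by ELISA in cell cultures; uPA read one day after compound addition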
# In short: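 Human primary bronchial epithelial cells were exposed to chemical for 24 h, then uPA levels were measured by ELISA. Responses were fitted bidirectionally against DMSO as negative control and baseline. Parallel SRB staining of total protein gauged overt cytotoxicity.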
# [9] = read-out: Urokinase-type plasminogen activator receptor (uPAR), PLAUR (gene 5329); assay: BSK_BE3C_uPAR: BioMAP Diversity Plus: BE3C Assay for Urokinase-type plasminogen activator receptor (uPAR) Biomarker Activity (AID 2283039); settings: primary human bronchial epithelial cells; actives raise or lower the signal;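 also: cells exposed to compound for one day before measurement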
# In short: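 uPAR levels were measured by ELISA after 24 h compound treatment of primary human bronchial epithelial cells, fitted in both directions relative to DMSO. Parallel SRB staining served as the cytotoxicity read-out.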
# [10] = read-out: Interleukin-6 (IL6), IL6 (gene 3569); assay: BSK_CASM3C_IL6: BioMAP Diversity Plus: CASM3C Assay for Interleukin-6 (IL6) Biomarker Activity for (AID 2283040); settings: primary human coronary artery smooth muscle cells; actives raise or lower the signal
# [11] = read-out: Tissue plasminogen activator (tPA), PLAT (gene 5327); assay: BSK_BE3C_tPA: BioMAP Diversity Plus: BE3C Assay for Tissue plasminogen activator (tPA) Biomarker Activity (AID 2283041); settings: primary human bronchial epithelial cells; actives raise or lower the signal;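 also: tPA level quantified by ELISA one day after compound addition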
# In short: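 tPA measured by ELISA 24 h after dosing human primary bronchial epithelial cells (BE3C system). Changes in either direction were fitted against DMSO. Parallel cultures were stained with SRB to flag overt cytotoxicity.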
# [12] = read-out: Interleukin-8 (IL8), CXCL8 (gene 3576); assay: BSK_CASM3C_IL8: BioMAP Diversity Plus: CASM3C Assay for Interleukin-8 (IL8) Biomarker Activity (AID 2283042); settings: primary human coronary artery smooth muscle cells; actives raise or lower the signal;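 also: IL-8 protein level quantified by ELISA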
# [13] = read-out: Human Leukocyte Antigen - DR isotype (HLADR), HLA-DRA (gene 3122); assay: BSK_CASM3C_HLADR: BioMAP Diversity Plus: CASM3C Assay for Human Leukocyte Antigen - DR isotype (HLADR) Biomarker Activity (AID 2283043); settings: primary human coronary artery smooth muscle cells; actives raise or lower the signal;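 also: cell-surface HLA-DR protein level quantified by ELISA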
# [14] = read-out: Macrophage colony-stimulating factor (MCSF), CSF1 (gene 1435); assay: BSK_CASM3C_MCSF: BioMAP Diversity Plus: CASM3C Assay for Macrophage colony-stimulating factor (MCSF) Biomarker Activity (AID 2283044); settings: primary human coronary artery smooth muscle cells; actives raise or lower the signal;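 also: M-CSF protein amount quantified by ELISA after 24 h exposure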
# [15] = read-out: Low-density lipoprotein receptor (LDLR), LDLR (gene 3949); assay: BSK_CASM3C_LDLR: BioMAP Diversity Plus: CASM3C Assay for Low-density lipoprotein receptor (LDLR) Biomarker Activity (AID 2283045); settings: primary human coronary artery smooth muscle cells; actives raise or lower the signal;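 also: LDLR protein level on the cell surface quantified by ELISA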
# [16] = read-out: Monocyte Chemoattractant Protein-1 (MCP1), CCL2 (gene 6347); assay: BSK_CASM3C_MCP1: BioMAP Diversity Plus: CASM3C Assay for Monocyte Chemoattractant Protein-1 (MCP1) Biomarker Activity (AID 2283046); settings: primary human coronary artery smooth muscle cells; actives raise or lower the signal;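 also: MCP-1 level quantified by ELISA 24 h after dosing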
# [17] = BSK_CASM3C_Proliferation: Cell Proliferation Assessment in the BioMAP Diversity Plus: CASM3C Assay (AID 2283047); settings: primary human coronary artery smooth muscle cells;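 also: sulforhodamine B total protein stain as relative cell number at 560 nm; sub-confluent cells exposed 48 h before staining; fitted both ways against DMSO so gain or loss of cell number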
# [18] = read-out: Monokine induced gamma interferon (MIG), CXCL9 (gene 4283); assay: BSK_CASM3C_MIG: BioMAP Diversity Plus: CASM3C Assay for Monokine induced gamma interferon (MIG) Biomarker Activity (AID 2283048); settings: primary human coronary artery smooth muscle cells; actives raise or lower the signal
# [19] = read-out: serum amyloid A (SAA), SAA1 (gene 6288); assay: BSK_CASM3C_SAA: BioMAP Diversity Plus: CASM3C Assay for serum amyloid A (SAA) Biomarker Activity (AID 2283049); settings: primary human coronary artery smooth muscle cells; actives raise or lower the signal;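 also: SAA protein level quantified by ELISA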
# [20] = read-out: Transforming growth factor beta 1 (TGFb1), TGFB1 (gene 7040); assay: BSK_BE3C_TGFb1: BioMAP Diversity Plus: BE3C Assay for Transforming growth factor beta 1 (TGFb1) Biomarker Activity (AID 2283036;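 also: TGF-b1 protein level measured by ELISA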); settings: primary human bronchial epithelial cells; actives raise or lower the signal
# In short: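 ELISA readout of TGF-b1 from human lung bronchial epithelial primary cells, taken 24 h post-treatment. Gain or loss of signal fitted relative to DMSO baseline, with parallel SRB staining for overt cytotoxicity.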
compound,measurement,setting,value
NC(=O)C(F)(F)C(F)(F)C(F)(F)C(F)F,outcome,[1],inactive
same,outcome,[2],inactive
same,outcome,[3],inactive
same,outcome,[4],inactive
same,outcome,[5],inactive
same,outcome,[6],inactive
same,outcome,[7],inactive
same,outcome,[8],inactive
same,outcome,[9],inactive
same,outcome,[10],inactive
same,outcome,[11],inactive
same,outcome,[12],inactive
same,outcome,[13],inactive
same,outcome,[14],inactive
same,outcome,[15],inactive
same,outcome,[16],inactive
same,outcome,[17],inactive
same,outcome,[18],inactive
same,outcome,[19],inactive
NC(=O)C(F)(F)C(F)(F)C(F)(F)F,outcome,[2],inactive
same,outcome,[3],inactive
same,outcome,[4],inactive
same,outcome,[5],inactive
same,outcome,[6],inactive
same,outcome,[7],inactive
same,outcome,[8],inactive
same,outcome,[9],inactive
same,outcome,[10],inactive
same,outcome,[11],inactive
same,outcome,[12],inactive
same,outcome,[13],inactive
same,outcome,[14],inactive
same,outcome,[15],inactive
same,outcome,[16],inactive
same,outcome,[17],inactive
same,outcome,[18],inactive
same,outcome,[19],inactive
O=S(=O)(OCC(F)(F)F)C(F)(F)C(F)(F)C(F)(F)C(F)(F)F,outcome,[2],inactive
same,outcome,[3],inactive
same,outcome,[4],inactive
same,outcome,[5],inactive
same,outcome,[6],inactive
same,outcome,[7],inactive
same,outcome,[8],inactive
same,outcome,[9],inactive
same,outcome,[10],inactive
same,outcome,[11],inactive
same,outcome,[12],inactive
same,outcome,[13],inactive
same,outcome,[14],inactive
same,outcome,[15],inactive
same,outcome,[16],inactive
same,outcome,[17],inactive
same,AC50,[18],30 µM (active)
same,outcome,[18],inactive
same,AC50,[19],0.653 µM (active)
same,outcome,[19],inactive
OCC(O)CC(F)(F)C(F)(F)C(F)(F)C(F)(F)C(F)(F)C(F)(F)C(F)(F)C(F)(F)F (centres undefined),outcome,[2],inactive
same,outcome,[3],inactive
same,outcome,[4],inactive
same,outcome,[5],inactive
same,outcome,[6],inactive
same,outcome,[7],inactive
same,outcome,[8],inactive
same,outcome,[9],inactive
same,outcome,[10],inactive
same,outcome,[11],inactive
same,outcome,[12],inactive
same,outcome,[13],inactive
same,outcome,[14],inactive
same,outcome,[15],inactive
same,outcome,[16],inactive
same,outcome,[17],inactive
same,outcome,[18],inactive
same,outcome,[19],inactive
CC1=CC2C3C=CC(C3)C2C1C (centres undefined),outcome,[2],inactive
same,outcome,[3],inactive
same,outcome,[4],inactive
same,outcome,[5],inactive
same,outcome,[6],inactive
same,outcome,[20],inactive
same,outcome,[7],inactive
same,outcome,[8],inactive
same,outcome,[9],inactive
same,outcome,[10],inactive
same,outcome,[11],inactive
same,outcome,[12],inactive
same,outcome,[13],inactive
same,outcome,[14],inactive
same,outcome,[15],inactive
same,outcome,[16],inactive
same,outcome,[17],inactive
same,outcome,[18],inactive
same,outcome,[19],inactive
